We go through 34 compounds from PubChem BioAssay (NCATS).

Molecules are shown by their SMILES. Records with an inconclusive call do not appear. A call without a number means that no potency is given here. A number with no mark means an inactive call. Calls of active or inactive are those of the source. The call rests on the fitted dose curve; in most records, active means well fitted cell-killing curve with a large enough effect; inconclusive means small, poorly fitted or top-dose-only effect; inactive means no such curve, though single readings can be large or run the other way.

One assay can be described thus: qHTS of pediatric cancer cell lines to identify multiple opportunities for drug repurposing: Primary screen for SK-N-SH cells (AID 1347098).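 Further: DMSO served as neutral control and bortezomib at 2.3 µM as positive control; nearly all actives have a fitted effect of over 65% in size.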 The conditions noted are these: SK-N-SH viability, CellTiter-Glo luminescence, 48 h; series mostly up to 57 µM. In short, it runs like this:
(§1)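 Cells (500-1,000/well) rested 5 h, then received compounds for 48 h; metabolically active cells were measured by CellTiter-Glo luminescence. Final concentrations spanned up to 46 µM (MIPE, 11-point) or 0.59 nM-46 µM (NPC, 8-point) in primary screens, 11-point in follow-ups.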
`CC(=O)NC(Cc1ccccc1)C(=O)O` (stereo not given): the Potency result was “inactive”.
The same measure, in the same setting: the entry for `CC(C)(C)NCC(O)COc1ccc(NC(=O)NC2CCCCC2)cc1` (stereo not given) is “inactive”; for `O=C1NS(=O)(=O)c2ccccc21` it is “inactive”.
On to `CC(C)(O)c1ccccc1CC[C@@H](SCC1(CC(=O)O)CC1)c1cccc(/C=C/c2ccc3ccc(Cl)cc3n2)c1`, for which the Potency result is “inactive”.
Same read-out and setting: the entry for `COc1ccccc1O` is “inactive”; for `Cc1c(Cl)cccc1Nc1ccccc1C(=O)O` it is “inactive”; for `CCCCCCCCCCCCOS(=O)(=O)O` it is “inactive”.
For `C[C@@H]1CN(c2c(F)c(F)c3c(=O)c(C(=O)O)cn(C4CC4)c3c2F)C[C@H](C)N1`, the Potency result was “inactive”.
Same read-out and setting: the entry for `O=C1O[C@H](CO)[C@@H](O)[C@H](O)[C@H]1O` is “inactive”.
Same read-out and setting: then `O=C(O)CC(O)C(=O)O` (stereo not given), with “inactive”; and `N[C@H]1C(O)O[C@H](CO)[C@@H](O)[C@@H]1O` (stereo not given in full), with “inactive”; and `C[C@H](N)[C@H](O)c1cccc(O)c1`, with “inactive”.
For `CN(N=O)C(=O)N[C@@H]1[C@@H](O)[C@H](O)[C@@H](CO)O[C@@H]1O`, the Potency result was “inactive”.
As for `CN(C)CCCO[C@@H]1[C@H]2OC(C)(C)O[C@H]2O[C@@H]1C(O)CO` (stereo not given in full), the Potency result was “inactive”.
As for `O=c1cc[nH]c(=S)[nH]1`, the Potency entry is “inactive”.
The same measure, in the same setting: then `Nc1ccc(S(=O)(=O)Nc2ccccc2)cc1`, with “inactive”; and `O=c1cc(CO)occ1O`, with “inactive”.
Still for that read-out and setting: the entry for `COc1cc(C)c(Cc2cnc(N)nc2N)cc1OC` is “inactive”; for `COc1cc2[nH]c(=O)[nH]c(=O)c2cc1OC` it is “inactive”; for `CCC(=O)Nc1ccc(O)cc1` it is “inactive”.
Regarding `CC1(C)[C@@H]2CC[C@@]1(C)C(=O)C2`, the Potency result was “inactive”.
Same read-out and setting: the entry for `CN1CCOC(c2ccccc2)c2ccccc2C1` (stereo not given) is “inactive”; for `CCN(CC)C(=O)Nc1ccc(OCC(O)CNC(C)(C)C)c(C(C)=O)c1` (stereo not given) it is “inactive”; for `CCCCOc1cc(C(=O)OCCN(CC)CC)ccc1N` it is “inactive”.

The nature of another assay: qHTS of pediatric cancer cell lines to identify multiple opportunities for drug repurposing: Primary screen for NB1643 cells (AID 1347099). Further: nearly all actives have a fitted effect of over 50% in size. Further: potency means the concentration at half of the fitted maximal effect. The conditions noted are these: NB1643 neuroblastoma viability, CellTiter-Glo luminescence, 48 h; series mostly up to 46 µM. In short, it runs like this:
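Viability was measured as metabolically active cells after 48 hours of treatment, read by CellTiter-Glo luminescence. Compounds were tested at multiple final concentrations, giving concentration-response curves.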
With `CC(=O)NC(Cc1ccccc1)C(=O)O` (stereo not given), the Potency result is “inactive”.
On the same count and under the same terms, then `CS(=O)(=O)c1ccc([C@@H](O)[C@@H](CF)NC(=O)C(Cl)Cl)cc1`, with “inactive”.
For the compound `Nc1nc2c(ncn2CCC(CO)CO)c(=O)[nH]1`, the Potency entry is “inactive”.
On to `Cc1cccc(Nc2cc(Cl)nc(SCC(=O)O)n2)c1C`, for which the Potency result was “inactive”.
In the case of `CC(C)(C)NCC(O)COc1ccc(NC(=O)NC2CCCCC2)cc1` (stereo not given), the Potency entry is “inactive”.
On the same count and under the same terms, then `O=C1NS(=O)(=O)c2ccccc21`, with “inactive”; and `O=C(O)c1ccccn1`, with “inactive”.
On the same count and under the same terms, the entry for `CC(C)(O)c1ccccc1CC[C@@H](SCC1(CC(=O)O)CC1)c1cccc(/C=C/c2ccc3ccc(Cl)cc3n2)c1` is “inactive”; for `COc1ccccc1O` it is “inactive”.
Take `N[C@@H](CSSC[C@H](N)C(=O)O)C(=O)O`: the activity change, negative = cytotoxic was -5.83% [at 0.597 µM].
On to `CCCCCCCCCCCCOS(=O)(=O)O`, for which the Potency entry is “inactive”.
As to `C[C@@H]1CN(c2c(F)c(F)c3c(=O)c(C(=O)O)cn(C4CC4)c3c2F)C[C@H](C)N1`, the Potency result is “inactive”.
Still for that read-out and setting: then `O=C1O[C@H](CO)[C@@H](O)[C@H](O)[C@H]1O`, with “inactive”.
Same read-out and setting: then `CC(=O)Nc1ccc(/C=N/NC(N)=S)cc1`, with “inactive”.
Same read-out and setting: the entry for `O=C(O)CC(O)C(=O)O` (stereo not given) is “inactive”.
Take `C[C@@H]1CC[C@@]2(OC1)O[C@H]1C[C@H]3[C@@H]4CC[C@H]5C[C@@H](O)CC[C@]5(C)[C@H]4CC(=O)[C@]3(C)[C@H]1[C@@H]2C`: the activity change, negative = cytotoxic was 31.5% [at 4.84 µM].
As to `N[C@H]1C(O)O[C@H](CO)[C@@H](O)[C@@H]1O` (stereo not given in full), the Potency entry is “inactive”.
As for `C[C@H](N)[C@H](O)c1cccc(O)c1`, the Potency entry is “inactive”.
The same measure, in the same setting: the entry for `CCCCN1CCCC[C@H]1C(=O)Nc1c(C)cccc1C` is “inactive”; for `CN(N=O)C(=O)N[C@@H]1[C@@H](O)[C@H](O)[C@@H](CO)O[C@@H]1O` it is “inactive”.
Same read-out and setting: the entry for `CN(C)CCCO[C@@H]1[C@H]2OC(C)(C)O[C@H]2O[C@@H]1C(O)CO` (stereo not given in full) is “inactive”.
Same read-out and setting: then `O=c1cc[nH]c(=S)[nH]1`, with 1 nM (active); and `Nc1ccc(S(=O)(=O)Nc2ccccc2)cc1`, with “inactive”; and `O=c1cc(CO)occ1O`, with “inactive”.
For the compound `CC(C)(C)C(=O)C(Oc1ccc(Cl)cc1)n1ccnc1` (stereo not given), the Potency entry is “inactive”.
On to `COc1cc2[nH]c(=O)[nH]c(=O)c2cc1OC`, for which the Potency entry was “inactive”.
For `COc1ccc(S(=O)(=O)Nc2nnc(CC(C)C)s2)cc1`, the Potency result was “inactive”.
On the same count and under the same terms, then `CCC(=O)Nc1ccc(O)cc1`, with “inactive”; and `CC1(C)[C@@H]2CC[C@@]1(C)C(=O)C2`, with “inactive”; and `CN1CCOC(c2ccccc2)c2ccccc2C1` (stereo not given), with “inactive”.
For the compound `CCN(CC)C(=O)Nc1ccc(OCC(O)CNC(C)(C)C)c(C(C)=O)c1` (stereo not given), the Potency result is “inactive”.
Same read-out and setting: the entry for `CCCCOc1cc(C(=O)OCCN(CC)CC)ccc1N` is “inactive”.

Another assay is described as follows: qHTS of pediatric cancer cell lines to identify multiple opportunities for drug repurposing: Primary screen for LAN-5 cells (AID 1347100). The conditions noted are these: LAN-5 neuroblastoma viability, CellTiter-Glo luminescence, 48 h; series mostly up to 46 µM. A digest of the protocol:
as §1
On to `CC(=O)NC(Cc1ccccc1)C(=O)O` (stereo not given), for which the Potency result was “inactive”.
In the case of `CS(=O)(=O)c1ccc([C@@H](O)[C@@H](CF)NC(=O)C(Cl)Cl)cc1`, the Potency result was “inactive”.
For the compound `Nc1nc2c(ncn2CCC(CO)CO)c(=O)[nH]1`, the Potency entry is “inactive”.
Still for that read-out and setting: the entry for `Cc1cccc(Nc2cc(Cl)nc(SCC(=O)O)n2)c1C` is “inactive”; for `CC(C)(C)NCC(O)COc1ccc(NC(=O)NC2CCCCC2)cc1` (stereo not given) it is “inactive”.
Consider `O=C1NS(=O)(=O)c2ccccc21`, for which the Potency result was “inactive”.
Same read-out and setting: then `O=C(O)c1ccccn1`, with “inactive”; and `CC(C)(O)c1ccccc1CC[C@@H](SCC1(CC(=O)O)CC1)c1cccc(/C=C/c2ccc3ccc(Cl)cc3n2)c1`, with “inactive”.
`COc1ccccc1O`: the Potency entry is “inactive”.
Same read-out and setting: the entry for `Cc1c(Cl)cccc1Nc1ccccc1C(=O)O` is “inactive”.
In the case of `N[C@@H](CSSC[C@H](N)C(=O)O)C(=O)O`, the activity change, negative = cytotoxic is 6.24% [at 0.597 µM].
As to `CCCCCCCCCCCCOS(=O)(=O)O`, the Potency result is “inactive”.
As for `C[C@@H]1CN(c2c(F)c(F)c3c(=O)c(C(=O)O)cn(C4CC4)c3c2F)C[C@H](C)N1`, the Potency entry was “inactive”.
On the same count and under the same terms, the entry for `O=C1O[C@H](CO)[C@@H](O)[C@H](O)[C@H]1O` is “inactive”; for `CC(=O)Nc1ccc(/C=N/NC(N)=S)cc1` it is “inactive”.
Take `O=C(O)CC(O)C(=O)O` (stereo not given): the Potency result was “inactive”.
For the compound `C[C@@H]1CC[C@@]2(OC1)O[C@H]1C[C@H]3[C@@H]4CC[C@H]5C[C@@H](O)CC[C@]5(C)[C@H]4CC(=O)[C@]3(C)[C@H]1[C@@H]2C`, the activity change, negative = cytotoxic was -6.9% [at 4.84 µM].
For the compound `N[C@H]1C(O)O[C@H](CO)[C@@H](O)[C@@H]1O` (stereo not given in full), the Potency result was “inactive”.
`C[C@H](N)[C@H](O)c1cccc(O)c1`: the Potency result was “inactive”.
Consider `CCCCN1CCCC[C@H]1C(=O)Nc1c(C)cccc1C`, for which the Potency result is “inactive”.
As for `CN(N=O)C(=O)N[C@@H]1[C@@H](O)[C@H](O)[C@@H](CO)O[C@@H]1O`, the Potency entry is “inactive”.
The same measure, in the same setting: the entry for `CN(C)CCCO[C@@H]1[C@H]2OC(C)(C)O[C@H]2O[C@@H]1C(O)CO` (stereo not given in full) is “inactive”; for `O=c1cc[nH]c(=S)[nH]1` it is “inactive”.
`Nc1ccc(S(=O)(=O)Nc2ccccc2)cc1`: the Potency entry is “inactive”.
Same read-out and setting: the entry for `O=c1cc(CO)occ1O` is “inactive”.
Turning to `COc1cc(C)c(Cc2cnc(N)nc2N)cc1OC`, the Potency result was “inactive”.
Same read-out and setting: then `CC(C)(C)C(=O)C(Oc1ccc(Cl)cc1)n1ccnc1` (stereo not given), with “inactive”.
For `COc1cc2[nH]c(=O)[nH]c(=O)c2cc1OC`, the Potency entry is “inactive”.
Same read-out and setting: the entry for `COc1ccc(S(=O)(=O)Nc2nnc(CC(C)C)s2)cc1` is “inactive”.
On the same count and under the same terms, the entry for `CCC(=O)Nc1ccc(O)cc1` is “inactive”; for `CC1(C)[C@@H]2CC[C@@]1(C)C(=O)C2` it is “inactive”; for `CN1CCOC(c2ccccc2)c2ccccc2C1` (stereo not given) it is “inactive”.
The same measure, in the same setting: the entry for `CCN(CC)C(=O)Nc1ccc(OCC(O)CNC(C)(C)C)c(C(C)=O)c1` (stereo not given) is “inactive”.
On to `CCCCOc1cc(C(=O)OCCN(CC)CC)ccc1N`, for which the Potency entry was “inactive”.
